Data as given in PubChem BioAssay (Tox21).
Values without a mark were called inactive. Records with an inconclusive call do not appear. Entries that show only a call come without a potency. The source made the active and inactive calls. Unless noted, calls follow the shape of the dose curve; as a rule, active = well fitted curve in the direction sought with a large enough effect in the repeat runs; inconclusive = weak or mixed curves; inactive = no such curve, though single readings can be large; an effect the other way counts as inactive or inconclusive.

How the values were obtained:
[1] = A CellTox Green Cytotoxicity Assay to monitor cytotoxicity in HEK293 cells - 32 hour (AID 1224881); also: nearly all actives have a fitted effect of over 40% in size
Procedure, shortened: (§1)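 Fluorescence intensity, read at 0, 8, 16, 24, 32 and 40 h of compound treatment, reflected dye binding to DNA of dead HEK293 cells; compounds (23 nL, DMSO) were added 5 h after plating cells with reagent.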

[2] = A CellTox Green Cytotoxicity Assay to monitor cytotoxicity in HepG2 cells - 0 hour (AID 1224882); also: nearly all actives have a fitted effect of over 35% in size
Procedure, shortened: (§2)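 Using 1536-well format, dye-containing HepG2 suspension was seeded, allowed 5 h at 37 C/5% CO2, dosed by pintool with compounds, positive and negative controls, and imaged for fluorescence across 40 h.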

[3] = A CellTox Green Cytotoxicity Assay to monitor cytotoxicity in HepG2 cells - 32 hour (AID 1224883); also: nearly all actives have a fitted effect of over 50% in size
Procedure, shortened: as §2

[4] = A CellTox Green Cytotoxicity Assay to monitor cytotoxicity in HEK293 cells - 8 hour (AID 1224884); also: nearly all actives have a fitted effect of over 35% in size
Procedure, shortened: as §1

[5] = qHTS RealTime-Glo MT Cell Viability Assay in HepG2 cells - 16 hour (AID 1224885); also: nearly all actives have a fitted effect of over 50% in size
Procedure, shortened: (§3)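 HepG2 cells were seeded at 600 cells/well together with NanoLuc luciferase and a cell-permeant prosubstrate, preincubated 5 h at 37 C/5% CO2, then pin-dosed with compounds in DMSO. Nonlytic luminescence from viable cells was read at each time point.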

[6] = qHTS RealTime-Glo MT Cell Viability Assay in HEK293 cells - 8 hour (AID 1224887); also: nearly all actives have a fitted effect of over 50% in size; also: potency is read from the fitted curve at half-maximal effect
Procedure, shortened: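 Viable HEK293 cells reduce a cell-permeant prosubstrate; the product diffuses out and is consumed by NanoLuc in the medium to give light. Compounds went in after a 5 h incubation and plates were read over the treatment course.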

[7] = A CellTox Green Cytotoxicity Assay to monitor cytotoxicity in HEK293 cells - 16 hour (AID 1224888); also: nearly all actives have a fitted effect of over 35% in size
Procedure, shortened: as §1

[8] = qHTS RealTime-Glo MT Cell Viability Assay in HepG2 cells - 0 hour (AID 1224889); also: nearly all actives have a fitted effect of over 50% in size; also: potency is read from the fitted curve at half-maximal effect
Procedure, shortened: as §3

[9] = A CellTox Green Cytotoxicity Assay to monitor cytotoxicity in HepG2 cells - 8 hour (AID 1224890); also: nearly all actives have a fitted effect of over 45% in size
Procedure, shortened: as §2

[10] = qHTS assay to identify small molecule antagonists of the estrogen receptor alpha (ER-alpha) signaling pathway using the BG1 cell line in the presence of 0.1 nM 17-beta-estradiol - cell viability counter screen (AID 1259241); also: nearly all actives have a fitted effect of over 40% in size
Procedure, shortened: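 Cytotoxicity counter-screen: live-cell protease activity measured by fluorescence (30 min reagent step) in the same wells. Cells were VM7Luc4E2 with endogenous ER-alpha and ERE-driven luciferase, treated 22 hr at 37C alongside 0.1 nM 17beta-estradiol final.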

[11] = qHTS assay to identify small molecule antagonists of the androgen receptor (AR) signaling pathway using the MDA cell line in the presence of 0.5 nM R1881 - cell viability counter screen (AID 1259242); also: nearly all actives have a fitted effect of over 45% in size; also: potency is read from the fitted curve at half-maximal effect
Procedure, shortened: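 Viability of MDA-kb2 cells was multiplexed with the luciferase AR readout; after 16 hr with compounds and R1881 at 0.5 nM final, CellTiter-Fluor fluorescence was recorded.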

[12] = qHTS assay to identify small molecule HDAC inhibitors (AID 1259364);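 also: wild-type HCT-116 cells with endogenous class I/II HDAC activity; top concentration of the series differs between compounds; nearly all actives have a fitted effect of over 45% in size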
Procedure, shortened: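 Read-out: luminescence of HDAC-Glo I/II reagent, 30 min RT, reflecting class I/II deacetylase activity in whole HCT-116 cells pre-exposed 2 h to DMSO-dissolved compounds.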

[13] = qHTS assay to identify small molecule HDAC inhibitors - cell viability counter screen (AID 1259365)
Procedure, shortened: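 CellTiter-Glo luminescence (30 min, room temperature) reported viability after a 2 h compound exposure at 37 C. Cells: wild-type HCT-116, 1,500 per well, seeded the night before.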

[14] = qHTS assay to identify small molecule agonists of the sonic hedgehog signaling (Shh) pathway - cell viability counter screen (AID 1259366); also: nearly all actives have a fitted effect of over 50% in size; also: potency is read from the fitted curve at half-maximal effect
Procedure, shortened: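 Cytotoxicity counter screen: CellTiter-Fluor reagent added after 23 h compound exposure, then 1 h at 37C and fluorescence read. Cells were 3T3 Gli1-Luc, seeded 2,000 per well and dosed 4 h post-plating.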

[15] = qHTS assay to identify small molecule antagonists of the sonic hedgehog signaling (Shh) pathway - cell viability counter screen (AID 1259367); also: nearly all actives have a fitted effect of over 55% in size; also: potency is read from the fitted curve at half-maximal effect
Procedure, shortened: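 NIH/3T3-derived Gli1-Luc reporter cells, 2,000/well, plated 4 hr before compound addition, then stimulated with conditioned medium for 24 hr at 37C. Viability measured in the same wells by CellTiter-Fluor fluorescence, reagent added at 23 hr for 1 hr.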

[16] = qHTS assay to identify small molecule agonists of the sonic hedgehog signaling (Shh) pathway (AID 1259368; calls by dose curve;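 also: NIH/3T3-derived 3T3Gli1-Luc cells carrying a stable Gli1-driven firefly luciferase reporter; series mostly up to about 92 µM; nearly all actives have a fitted effect of over 15% in size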)
Procedure, shortened: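 A Gli1 transcriptional response element controlled firefly luciferase in 3T3Gli1-Luc cells. Compounds and a positive control were added 4 hr after plating, and cells were incubated a further 24 hr at 37 C before luminescence detection.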

[17] = qHTS RealTime-Glo MT Cell Viability Assay in HEK293 cells - 24 hour (AID 1224886); also: nearly all actives have a fitted effect of over 50% in size; also: potency is read from the fitted curve at half-maximal effect
Procedure, shortened: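 HEK293 cells were seeded at 600 cells/well together with NanoLuc luciferase and cell-permeant prosubstrate, preincubated 5 h at 37 C/5% CO2, then given compound in DMSO by pintool. Luminescence from viable-cell prosubstrate reduction was read repeatedly over 40 h.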

[18] = qHTS assay to identify small molecule phospholipidosis (PLD) inducers (AID 1259344; active = well fitted curve in the direction sought with a large enough effect; an effect the other way counts as inactive or inconclusive)
Procedure, shortened: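 HepG2 cells, 900/well, treated with compound plus LipidTOX Red for 24 h at 37 C; amiodarone positive and DMSO negative controls. Fixed with paraformaldehyde/Hoechst, then high-content imaging scored LipidTOX pit count and integrated intensity per well and per cell.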

[19] = molecular target: Estrogen receptor (Homo sapiens) (UniProt P03372); experiment: qHTS assay to identify small molecule antagonists of the estrogen receptor alpha (ER-alpha) signaling pathway using the BG1 cell line in the presence of 0.1 nM 17-beta-estradiol (AID 1259244); also: nearly all actives have a fitted effect of over 50% in size; also: potency is read from the fitted curve at half-maximal effect
Chain of Estrogen receptor (Homo sapiens) (P03372 whole entry, looked up): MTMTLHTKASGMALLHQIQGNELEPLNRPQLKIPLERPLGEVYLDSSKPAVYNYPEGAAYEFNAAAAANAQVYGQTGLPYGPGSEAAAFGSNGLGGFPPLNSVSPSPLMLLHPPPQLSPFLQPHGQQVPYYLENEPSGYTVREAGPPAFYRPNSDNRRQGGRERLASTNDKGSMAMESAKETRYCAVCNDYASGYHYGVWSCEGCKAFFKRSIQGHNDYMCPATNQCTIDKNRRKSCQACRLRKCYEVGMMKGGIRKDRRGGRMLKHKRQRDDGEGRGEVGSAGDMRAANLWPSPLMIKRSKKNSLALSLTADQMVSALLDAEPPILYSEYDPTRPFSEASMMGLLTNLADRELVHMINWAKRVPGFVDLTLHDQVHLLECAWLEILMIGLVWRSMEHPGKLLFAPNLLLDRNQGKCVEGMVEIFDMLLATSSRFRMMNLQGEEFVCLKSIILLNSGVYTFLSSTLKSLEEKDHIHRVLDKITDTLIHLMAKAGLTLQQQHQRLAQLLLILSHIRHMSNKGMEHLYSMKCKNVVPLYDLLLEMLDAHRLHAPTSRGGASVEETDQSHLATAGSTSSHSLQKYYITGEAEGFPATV
Procedure, shortened: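 Estradiol at 0.1 nM (final) stimulates the endogenous ER-alpha of VM7Luc4E2 cells carrying an ERE-driven luciferase; compounds are co-incubated 22 h at 37C and luciferase output quantified by luminescence.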

[20] = molecular target: Androgen receptor (Homo sapiens) (UniProt P10275); experiment: qHTS assay to identify small molecule antagonists of the androgen receptor (AR) signaling pathway using the MDA cell line in the presence of 0.5 nM R1881 (AID 1259243); also: nearly all actives have a fitted effect of over 50% in size; also: potency is read from the fitted curve at half-maximal effect
Chain of Androgen receptor (Homo sapiens) (P10275 whole entry, looked up): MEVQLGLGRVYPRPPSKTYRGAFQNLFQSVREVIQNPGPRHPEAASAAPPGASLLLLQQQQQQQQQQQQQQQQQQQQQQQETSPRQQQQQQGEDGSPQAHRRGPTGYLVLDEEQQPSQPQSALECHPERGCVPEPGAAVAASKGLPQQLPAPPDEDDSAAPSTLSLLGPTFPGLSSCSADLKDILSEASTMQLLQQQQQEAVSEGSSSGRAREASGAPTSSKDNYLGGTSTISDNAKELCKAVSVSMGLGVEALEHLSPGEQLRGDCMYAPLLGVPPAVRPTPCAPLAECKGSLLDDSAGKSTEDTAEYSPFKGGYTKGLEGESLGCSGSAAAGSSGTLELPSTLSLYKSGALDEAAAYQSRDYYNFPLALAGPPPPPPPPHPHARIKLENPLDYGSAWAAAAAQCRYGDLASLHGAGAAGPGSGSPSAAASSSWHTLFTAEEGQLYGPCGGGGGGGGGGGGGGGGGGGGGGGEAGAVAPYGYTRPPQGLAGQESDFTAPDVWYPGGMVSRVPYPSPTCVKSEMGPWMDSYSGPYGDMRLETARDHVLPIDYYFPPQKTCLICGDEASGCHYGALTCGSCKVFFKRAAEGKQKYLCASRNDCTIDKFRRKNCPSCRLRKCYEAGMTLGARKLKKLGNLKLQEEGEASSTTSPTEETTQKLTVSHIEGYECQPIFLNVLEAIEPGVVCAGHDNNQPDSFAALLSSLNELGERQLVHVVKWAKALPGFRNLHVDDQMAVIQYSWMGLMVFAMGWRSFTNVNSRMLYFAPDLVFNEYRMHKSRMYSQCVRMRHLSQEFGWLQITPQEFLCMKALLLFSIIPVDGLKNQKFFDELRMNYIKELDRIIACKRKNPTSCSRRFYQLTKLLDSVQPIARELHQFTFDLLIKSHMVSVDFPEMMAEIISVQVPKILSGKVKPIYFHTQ
Procedure, shortened: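 Reporter cells cultured without CO2 receive test chemicals, then 0.5 nM R1881 final; after 16 hr at 37C, ONE-Glo is added and light output recorded.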

CCCCC(CC)COCCCN (configuration not stated)
Potency [1]: inactive
Potency [2]: inactive
Potency [3]: inactive
Potency [4]: inactive
Potency [5]: inactive
Potency [6]: inactive
Potency [7]: inactive
Potency [8]: inactive
Potency [9]: inactive
Potency [10]: inactive
Potency [11]: inactive
Potency [12]: inactive
outcome [13]: inactive
Potency [14]: inactive
Potency [15]: inactive
outcome [16]: inactive

C=Cc1c(C)c2cc3[nH]c(cc4nc(cc5nc(cc1[nH]2)C(C)=C5CCC(=O)O)C(CCC(=O)O)=C4C)c(C)c3C=C
Potency [1]: inactive
Potency [2]: inactive
Potency [3]: inactive
Potency [4]: inactive
Potency [5]: inactive
Potency [17]: inactive
Potency [7]: inactive
Potency [8]: inactive
Potency [9]: inactive
Potency [18]: inactive
Potency [12]: inactive
outcome [13]: inactive
Potency [15]: 23.7 µM (active)
outcome [16]: inactive

CC(=O)[C@@]1(O)CC[C@H]2[C@@H]3C[C@H](C)C4=CC(=O)CC[C@]4(C)[C@H]3CC[C@@]21C
Potency [1]: inactive
Potency [2]: inactive
Potency [3]: inactive
Potency [4]: inactive
Potency [5]: inactive
Potency [7]: inactive
Potency [8]: 1.51 µM (active)
Potency [9]: inactive
Potency [10]: inactive
Potency [11]: inactive
Potency [19]: inactive
Potency [12]: inactive
outcome [13]: inactive
Potency [14]: inactive
Potency [15]: inactive
outcome [16]: inactive

CC(C)(C)c1cc(O)c(C(C)(C)C)cc1O
Potency [1]: inactive
Potency [2]: inactive
Potency [3]: inactive
Potency [4]: inactive
Potency [5]: inactive
Potency [17]: 21.9 µM (active)
Potency [6]: 15.5 µM (active)
Potency [7]: inactive
Potency [8]: inactive
Potency [9]: inactive
Potency [11]: 54.5 µM (active)
Potency [20]: 19.3 µM (active)
Potency [19]: 43.3 µM (active)
Potency [12]: inactive
outcome [13]: inactive
Potency [14]: 61.1 µM (active)
outcome [16]: inactive

Cc1cc(NC(=O)C(=O)O)cc(C)c1Oc1ccc(O)c2c1CCC2
Potency [1]: inactive
Potency [2]: inactive
Potency [3]: inactive
Potency [4]: inactive
Potency [5]: inactive
Potency [17]: inactive
Potency [6]: inactive
Potency [7]: inactive
Potency [9]: inactive
Potency [10]: inactive
Potency [11]: inactive
Potency [20]: inactive
Potency [19]: inactive
Potency [12]: inactive
Potency [14]: inactive
Potency [15]: inactive
outcome [16]: inactive

O=C(/C=C/c1ccc(O)c(O)c1)O[C@@H]1C[C@](O)(C(=O)O)C[C@@H](O)[C@H]1O
Potency [1]: inactive
Potency [2]: inactive
Potency [3]: inactive
Potency [4]: inactive
Potency [17]: inactive
Potency [6]: inactive
Potency [7]: inactive
Potency [8]: inactive
Potency [9]: inactive
Potency [10]: inactive
Potency [11]: inactive
Potency [12]: inactive
outcome [13]: inactive
Potency [14]: inactive
Potency [15]: inactive
outcome [16]: inactive

CCCCCCCCC(CO)CCCCCC (configuration not stated)
Potency [1]: inactive
Potency [2]: inactive
Potency [3]: inactive
Potency [4]: inactive
Potency [5]: inactive
Potency [17]: inactive
Potency [7]: inactive
Potency [8]: inactive
Potency [9]: inactive
Potency [10]: inactive
Potency [11]: inactive
Potency [19]: inactive
Potency [12]: inactive
outcome [13]: inactive
Potency [14]: inactive
Potency [15]: inactive
outcome [16]: inactive

CC(=O)CC(=O)c1ccccc1
Potency [1]: inactive
Potency [2]: inactive
Potency [3]: inactive
Potency [4]: inactive
Potency [5]: inactive
Potency [6]: inactive
Potency [7]: inactive
Potency [8]: inactive
Potency [9]: inactive
Potency [10]: inactive
Potency [11]: inactive
Potency [19]: inactive
Potency [12]: inactive
Potency [14]: inactive
Potency [15]: inactive
outcome [16]: inactive

Cc1ccc(C)o1
Potency [1]: inactive
Potency [2]: inactive
Potency [3]: inactive
Potency [4]: inactive
Potency [5]: inactive
Potency [17]: inactive
Potency [7]: inactive
Potency [8]: inactive
Potency [9]: inactive
Potency [10]: inactive
Potency [11]: inactive
Potency [12]: inactive
outcome [13]: inactive
Potency [14]: inactive
Potency [15]: inactive
outcome [16]: inactive

Oc1ccc(Sc2ccc(O)cc2)cc1
Potency [1]: inactive
Potency [2]: inactive
Potency [3]: inactive
Potency [4]: inactive
Potency [5]: inactive
Potency [7]: inactive
Potency [8]: inactive
Potency [9]: inactive
Potency [10]: inactive
Potency [11]: inactive
Potency [19]: inactive
Potency [12]: inactive
outcome [13]: inactive
Potency [14]: inactive
Potency [15]: inactive
outcome [16]: inactive

Cc1nc2ccccc2n1Cc1ccc(Cl)cc1
Potency [1]: inactive
Potency [2]: inactive
Potency [3]: inactive
Potency [4]: inactive
Potency [5]: inactive
Potency [17]: 1.9 µM (active)
Potency [7]: inactive
Potency [8]: inactive
Potency [9]: inactive
Potency [11]: 5.96 µM (active)
Potency [19]: 2.11 µM (active)
Potency [18]: inactive
Potency [12]: inactive
outcome [13]: inactive
Potency [15]: inactive
outcome [16]: inactive

O=C(O)COC(=O)Cc1ccccc1Nc1c(Cl)cccc1Cl
Potency [1]: inactive
Potency [2]: inactive
Potency [3]: inactive
Potency [4]: inactive
Potency [5]: inactive
Potency [17]: inactive
Potency [7]: inactive
Potency [8]: inactive
Potency [9]: inactive
Potency [10]: inactive
Potency [11]: inactive
Potency [20]: inactive
Potency [19]: inactive
Potency [18]: inactive
Potency [12]: inactive
outcome [13]: inactive
Potency [14]: inactive
Potency [15]: inactive
outcome [16]: inactive

N=C(N=C(N)N)N1CCOCC1
Potency [1]: inactive
Potency [2]: inactive
Potency [3]: inactive
Potency [4]: inactive
Potency [17]: inactive
Potency [6]: inactive
Potency [7]: inactive
Potency [8]: inactive
Potency [9]: inactive
Potency [10]: inactive
Potency [11]: inactive
Potency [18]: inactive
Potency [12]: inactive
outcome [13]: inactive
Potency [15]: inactive
outcome [16]: inactive

CCCC(C)C
Potency [1]: inactive
Potency [2]: inactive
Potency [3]: inactive
Potency [4]: inactive
Potency [5]: inactive
Potency [6]: inactive
Potency [7]: inactive
Potency [8]: inactive
Potency [9]: inactive
Potency [10]: inactive
Potency [11]: inactive
Potency [19]: inactive
Potency [12]: inactive
outcome [13]: inactive
Potency [14]: inactive
Potency [15]: inactive
outcome [16]: inactive

COC(=O)CSc1cc(N=c2sc(=O)n3n2CCCC3)c(F)cc1Cl
Potency [1]: inactive
Potency [2]: inactive
Potency [3]: inactive
Potency [4]: inactive
Potency [5]: inactive
Potency [17]: inactive
Potency [6]: inactive
Potency [8]: inactive
Potency [9]: inactive
Potency [10]: inactive
Potency [11]: inactive
Potency [20]: inactive
Potency [12]: inactive
outcome [13]: inactive
Potency [14]: inactive
Potency [15]: inactive
outcome [16]: inactive

CCCCCCOC(=O)CCC
Potency [1]: inactive
Potency [2]: inactive
Potency [3]: inactive
Potency [4]: inactive
Potency [5]: inactive
Potency [17]: inactive
Potency [7]: inactive
Potency [8]: inactive
Potency [9]: inactive
Potency [10]: inactive
Potency [11]: inactive
Potency [12]: inactive
outcome [13]: inactive
Potency [15]: inactive
outcome [16]: inactive

O=C(NN1CCCC1)NS(=O)(=O)c1ccc(Cl)cc1
Potency [1]: inactive
Potency [2]: inactive
Potency [3]: inactive
Potency [4]: inactive
Potency [17]: inactive
Potency [6]: inactive
Potency [7]: inactive
Potency [8]: inactive
Potency [9]: inactive
Potency [10]: inactive
Potency [11]: inactive
PLD induction [18]: 14% [at 7.66 µM]
Potency [12]: inactive
outcome [13]: inactive
Potency [15]: inactive
outcome [16]: inactive
